Screening data from PubChem.
Sampled rows, rich in hits. Any-hit rate of the full collection: about 3.5%.
FBW7 activator: activators of human E3 ligase FBW7 | Q969H0 | AlphaScreen FBW7–phospho-cyclin E peptide binding, activator screen | normalized activity (activation), % at 26.1 µM | 650,000 compounds, 0.13% hits | AID 1259310; in the data active means normalized activity above about 1.9%;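 further: purified mutant Fbw7 with reduced substrate affinity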
GPR151 activ: human GPR151 activation. Q8TDV0. 650,000 compounds, 1% hits. PathHunter beta-arrestin GPR151 cells, luminescence. activation, % at 11.2 µM; in the data active means activation above about 4.9%
MITF primary: inhibitors of human MITF | O75030 | AlphaScreen MITF homodimerization, bead proximity signal | inhibition, % at 2.6 µM | 650,000 compounds, 0.91% hits | AID 1259374; in the data active means inhibition above about 50%
Target sequence (O75030 whole entry, looked up): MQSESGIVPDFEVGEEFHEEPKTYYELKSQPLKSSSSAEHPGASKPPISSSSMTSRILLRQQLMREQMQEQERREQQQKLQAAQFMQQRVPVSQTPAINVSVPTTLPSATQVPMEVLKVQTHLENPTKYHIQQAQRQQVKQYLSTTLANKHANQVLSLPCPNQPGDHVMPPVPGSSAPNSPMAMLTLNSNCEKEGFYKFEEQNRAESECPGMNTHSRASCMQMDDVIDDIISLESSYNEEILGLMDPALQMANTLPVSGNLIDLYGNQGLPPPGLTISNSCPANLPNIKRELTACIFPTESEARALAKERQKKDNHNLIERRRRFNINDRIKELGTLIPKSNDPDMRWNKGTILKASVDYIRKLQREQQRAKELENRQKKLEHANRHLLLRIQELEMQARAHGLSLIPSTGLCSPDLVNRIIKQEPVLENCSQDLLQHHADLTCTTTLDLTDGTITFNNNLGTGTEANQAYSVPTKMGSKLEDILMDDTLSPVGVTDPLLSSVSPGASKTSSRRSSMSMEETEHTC
TEAD-YAP inh: TEAD-YAP interaction inhibition. AID 1259422. HEK-TIYL cells, TEAD-Gal4/YAP UAS-luciferase luminescence. 640,000 compounds, 1.4% hits. inhibition, % at 9.12 µM; in the data active means inhibition above about 32%
GPR151 conf act: confirmation of human GPR151 activators. activation, % at 11.2 µM. shares compounds with GPR151 activ. 6,700 tested, under 10 active. GPR151 PathHunter beta-arrestin cells, luminescence, 90 min; % of EA-reagent control over plate median;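 active means mean percent activation across replicates above the confirmation screen cutoff of 4.91%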
GPR119 ag: activates human GPR119 in a GPR151 counter-screen; GPR119 PathHunter beta-arrestin cells, luminescence, 90 min; 0 = compound-well median, 100 = enzyme-acceptor control; AID 1508611; activation, % at 11.2 µM; shares compounds with GPR151 activ; 6,700 compounds, 0.3% hits;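 active means mean percent activation in the counterscreen above 29.09%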;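 further: counterscreen on off-target GPR119 to flag nonselective hits from the GPR151 activator screen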
Large screens that a line does not name were inactive (follow-up assays come after a bar, where shown).

CN(C)CC(C)(C)CN(CCC#N)S(=O)(=O)c1cccc2nsnc12	GPR151 activ 5.0 | GPR151 conf act inactive | GPR119 ag inactive
O=C(c1cccc(F)c1F)N1CCCCCC1	GPR151 activ 4.9 | GPR151 conf act inactive | GPR119 ag inactive
COc1ccc(CCn2c(=S)[nH]c3ccsc3c2=O)cc1OC	GPR151 activ 5.4 | GPR151 conf act inactive | GPR119 ag inactive
CC(=O)C1=C(c2ccc([N+](=O)[O-])cc2)N(C(C)=O)n2c(C)nnc2S1	none
N#C/C(=C\c1ccc(/C=C(\C#N)c2nn(CCO)c(N)c2C#N)cc1)c1nn(CCO)c(N)c1C#N	none
COc1ccc(N2C3=C(C(=O)CC(C)(C)C3)C(c3ccccc3)C3=C2c2ccccc2C3=O)cc1 (stereo not drawn)	GPR151 activ 5.6 | GPR151 conf act inactive | GPR119 ag inactive
COc1ccc(/C=C2/C(=O)ON=C2c2ccccc2)cc1	none
Cn1nnc2cc(NC(=O)Nc3ccc(Br)cc3)ccc21	GPR151 activ 5.9 | GPR151 conf act inactive | GPR119 ag inactive
CCc1ccccc1NC(=O)c1ccc(N2CCCCCC2)c([N+](=O)[O-])c1	none
C=CCNC(=O)CCN1C(=O)c2ccccc2C1=O	GPR151 activ 5.6 | GPR151 conf act inactive | GPR119 ag inactive
CCOc1ccc(OCC)c(NC(=O)CN2CCN(C(C)=O)CC2)c1	GPR151 activ 6.8 | GPR151 conf act inactive | GPR119 ag inactive
COc1ccc(NC(=O)c2c(-c3c(F)cccc3Cl)noc2C)cc1[N+](=O)[O-]	none
COCCCNc1nc2nonc2nc1N1CCN(CCOc2ccccc2)CC1	GPR151 activ 7.2 | GPR151 conf act inactive | GPR119 ag inactive
CCOc1ccc(-c2csc(/C(C#N)=C/c3ccccc3OCC)n2)cc1	GPR151 activ 6.2 | GPR151 conf act inactive | GPR119 ag inactive
CCOC(=O)c1cc(S(=O)(=O)N2c3ccccc3CC2C)cn1C (stereo not drawn)	none
CCOc1ccc(C(=O)NC(=S)Nc2ccccc2C(=O)OC)cc1	GPR151 activ 6.8 | GPR151 conf act inactive | GPR119 ag inactive
Cc1cccc(COc2coc(CN3CCc4ccccc4C3)cc2=O)c1	none
Cc1cc2c(cc3c(=O)n(CC(=O)NCCCN4CCCC(C)C4)nc(C)n32)s1 (stereo not drawn)	GPR151 activ 7.7 | GPR151 conf act inactive | GPR119 ag inactive
CCC(CC)NCc1cccc(OC)c1OC	none
CCOc1ccccc1OCCN[C@H](C)Cc1ccc(OC)c(S(N)(=O)=O)c1	GPR151 activ 6.8 | GPR151 conf act inactive | GPR119 ag inactive
COc1ccc(NC(=O)C(=O)NCCN2CCN(C(=O)c3c(F)cccc3F)CC2)cc1	GPR151 activ 5.8 | GPR151 conf act inactive | GPR119 ag inactive
C=CCn1c(SCC)nc(O)c(CC)c1=O	none
O=C(COc1ccccc1)Oc1ccc2nc(N3CCCC3)sc2c1	GPR151 activ 9.1 | GPR151 conf act inactive | GPR119 ag inactive
CC(c1ccccc1)N1CC(C(=O)N2CCN(c3ccc(F)cc3)CC2)CC1=O (stereo not drawn)	GPR151 activ 5.2 | GPR151 conf act inactive | GPR119 ag inactive
CN(C1CCCCC1)S(=O)(=O)c1csc(C(N)=O)c1	none
CCn1cnc2sc(C(=O)NC(C)c3ccccc3)c(C)c2c1=O (stereo not drawn)	none
CC(CCn1cccn1)NC(=O)c1cc(COc2ccc3ncccc3c2)on1 (stereo not drawn)	none
COc1ccc(-c2cc(C(=O)O)c3ccccc3n2)cc1	none
OC(COCc1ccc2c(c1)OCO2)CN1CCN(Cc2ccccc2)CC1 (stereo not drawn)	GPR151 activ 6.9 | GPR151 conf act inactive | GPR119 ag inactive
CO[C@H]1[C@H](NC(=O)C(C)C)c2ccccc2C12CCN(C(=O)c1ccc(C)s1)CC2	none
Cc1ccccc1CN1CCN(Cc2cccc(OCCO)c2)CC1CCO (stereo not drawn)	GPR151 activ 5.9 | GPR151 conf act inactive | GPR119 ag inactive
O=C(Cc1ccc(F)cc1)NCCc1nnc2n1CCN(Cc1cc3ccccc3o1)CC2	GPR151 activ 5.1 | GPR151 conf act inactive | GPR119 ag inactive
O=C(Nc1cccc2ncccc12)C12CC3CC(CC(C3)C1)C2	none
CCCCCn1c(SCc2ccccn2)nc2cc(C(=O)N3CCN(c4ccccc4)CC3)ccc2c1=O	GPR151 activ 5.1 | GPR151 conf act inactive | GPR119 ag inactive
CCOc1cccc2c1OC(c1ccccc1Cl)N1N=C(c3ccc(C)o3)CC21 (stereo not drawn)	none
COc1ccccc1-c1coc2cc(OC(=O)C(C)(C)C)ccc2c1=O	GPR151 activ 6.9 | GPR151 conf act inactive | GPR119 ag inactive
CSCCC(NC(=O)c1ccc(Cl)c([N+](=O)[O-])c1)C(=O)O (stereo not drawn)	GPR151 activ 5.3 | GPR151 conf act inactive | GPR119 ag inactive
c1c2c(cc3c1OCCO3)C1CN(C2)Cc2cc3c(cc21)OCCO3	GPR151 activ 7.4 | GPR151 conf act inactive | GPR119 ag inactive
COc1ccc(C(=O)Nc2cc(C(N)=O)ccc2OC)cc1	none
Cc1cccc(N(CC(N)=O)S(C)(=O)=O)c1C	none
C=C(c1ccccc1)c1ccc(OC)cc1	none
CN1CCN(CCCOc2cc(Cl)ccc2Cl)CC1	none
CCc1c(C)nc2cc(-c3cccs3)nn2c1N1CCC(O)CC1	GPR151 activ 6.2 | GPR151 conf act inactive | GPR119 ag inactive
OCCN1CCOCCOCCOCCOCCOCCOCC1	none
CCCCC(C(=O)O)N1C(=O)/C(=C\c2ccco2)SC1=S (stereo not drawn)	none
CC1CCN(Cc2nnnn2Cc2ccccc2)CC1	none
O=C1CC(=O)Nc2cc(S(=O)(=O)NCC3COc4ccccc4O3)ccc2N1 (stereo not drawn)	GPR151 activ 5.0 | GPR151 conf act inactive | GPR119 ag inactive
CC(=O)c1cccc(NC(=O)c2ccoc2C)c1	GPR151 activ 5.9 | GPR151 conf act inactive | GPR119 ag inactive
Cc1cccc(C(=O)O/N=C(\N)c2ccc([N+](=O)[O-])cc2)c1	GPR151 activ 5.6 | GPR151 conf act inactive | GPR119 ag inactive
C/C(=N\Nc1cc(N2CCOCC2)nc(C)n1)c1cccc([N+](=O)[O-])c1	GPR151 activ 5.2 | GPR151 conf act inactive | GPR119 ag inactive
CCOc1ccccc1NC(=O)CCc1nnc2ccc(N3CCCC3)nn12	GPR151 activ 6.7 | GPR151 conf act inactive | GPR119 ag inactive
CCN(CC)C(=O)c1sc(N)c(C(=O)OC(C)C)c1C	GPR151 activ 16.1 | GPR151 conf act inactive | GPR119 ag inactive
NC(=O)CC1C(=O)N(c2ccc(Cl)cc2)C(=S)N1Cc1cccnc1 (stereo not drawn)	GPR151 activ 5.4 | GPR151 conf act inactive | GPR119 ag inactive
